Results published in PubChem BioAssay (NCI).
About 79,000 compounds went through this panel and 15% of them were active in at least one assay; those are over-represented in the sample as a whole. The source made the active and inactive calls. Cut-off read from the data, not from the text of the source: active = growth inhibition above about 70%; inactive = the rest.

Experiment: NCI Yeast Anticancer Drug Screen. Data for the CLN2oe strain (AID 163);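 note: 0% = growth of vehicle-only control cultures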
Conditions: S. cerevisiae CLN2oe strain, hits give high values
Experimental: Growth inhibition of yeast strains with defined genetic alterations is measured as a screen for potential anti-cancer activity. Selected strains with alterations in DNA damage repair or cell cycle control were exposed to compounds and growth inhibition was measured relative to vehicle treated controls. The strain used in this assay is CLN2oe

## CCC1(O)C(=O)OCc2c1cc1n(c2=O)Cc2cc3cc(Cl)ccc3nc2-1 (stereo not given)
At 1.2 µM
  growth inhibition: 6% (inactive)
At 3.7 µM
  growth inhibition: 14% (inactive)
At 11.0 µM
  growth inhibition: 33% (inactive)
At 33.0 µM
  growth inhibition: 47% (inactive)
At 100.0 µM
  growth inhibition: 59% (inactive)

## CCC1(O)C(=O)OCc2c1cc1n(c2=O)Cc2cc3ccccc3nc2-1 (stereo not given)
At 1.2 µM
  growth inhibition: 12% (inactive)
At 3.7 µM
  growth inhibition: 26% (inactive)
At 11.0 µM
  growth inhibition: 33% (inactive)
At 33.0 µM
  growth inhibition: 18% (inactive)
At 100.0 µM
  growth inhibition: 41% (inactive)

## C/C(=N\N=C(N)N)C(CN1CCOCC1)C(c1ccccc1)c1c(O)c2ccccc2oc1=O (stereo not given)
At 1.2 µM
  growth inhibition: 0% (inactive)
At 3.7 µM
  growth inhibition: 7% (inactive)
At 11.0 µM
  growth inhibition: 2% (inactive)
At 33.0 µM
  growth inhibition: 18% (inactive)
At 100.0 µM
  growth inhibition: 48% (inactive)

## O=P(CCCCP(=O)(c1ccccc1)c1ccccc1)(c1ccccc1)c1ccccc1.[Cl][Sn]([Cl])([c]1ccccc1)[c]1ccccc1
At 1.2 µM
  growth inhibition: -16% (inactive)
At 3.7 µM
  growth inhibition: -27% (inactive)
At 11.0 µM
  growth inhibition: 15% (inactive)
At 33.0 µM
  growth inhibition: 91% (active)
At 100.0 µM
  growth inhibition: 95% (active)

## C/C(CCl)=N/NC1=NC(c2ccccc2Cl)P(=O)(NCCCNP2(=O)SC(N/N=C(/C)CCl)=NC2c2ccccc2Cl)S1 (stereo not given)
At 1.2 µM
  growth inhibition: -13% (inactive)
At 3.7 µM
  growth inhibition: -4% (inactive)
At 11.0 µM
  growth inhibition: -1% (inactive)
At 33.0 µM
  growth inhibition: -16% (inactive)
At 100.0 µM
  growth inhibition: -22% (inactive)

## C/C(=N\O)c1ccc2ccc3ccccc3c2c1
At 1.2 µM
  growth inhibition: -1% (inactive)
At 3.7 µM
  growth inhibition: 2% (inactive)
At 11.0 µM
  growth inhibition: 6% (inactive)
At 33.0 µM
  growth inhibition: 28% (inactive)
At 100.0 µM
  growth inhibition: 87% (active)

## CO[C@H](/C(C)=C/C=C/C(C)=C/c1coc(C)n1)[C@H](C)[C@H]1C[C@@H](O)[C@@]2(C)O[C@H]2/C=C/[C@@H](C)[C@@H]2C[C@@H](CC(=O)O2)C[C@H]2O[C@@H]2C(=O)O1
At 1.2 µM
  growth inhibition: -24% (inactive)
At 3.7 µM
  growth inhibition: -17% (inactive)
At 11.0 µM
  growth inhibition: -13% (inactive)
At 33.0 µM
  growth inhibition: 1% (inactive)
At 100.0 µM
  growth inhibition: 88% (active)

## NNc1ccccc1Cl
At 1.2 µM
  growth inhibition: 60% (inactive)
At 3.7 µM
  growth inhibition: 93% (active)
At 11.0 µM
  growth inhibition: 96% (active)
At 33.0 µM
  growth inhibition: 97% (active)
At 100.0 µM
  growth inhibition: 98% (active)
